A short description of assay [1]: NCI Yeast Anticancer Drug Screen. Data for the rad50 strain (AID 155).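 Note: 0% = growth of vehicle-only cultures of the same strain.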 As to conditions: S. cerevisiae rad50 strain growth inhibition, stronger effect = higher value. Summed up:
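Cells are treated with compound, grown, and their growth is then scored against vehicle-only cultures of the same repair-deficient yeast strain.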

Assay [2] can be described thus: NCI Yeast Anticancer Drug Screen. Data for the mec2-1 strain (AID 157). Particulars: S. cerevisiae mec2-1 strain, stronger effect = higher value. The method in brief:
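mec2-1 yeast strain, carrying an alteration in DNA damage repair or cell cycle control, was exposed to compounds; growth inhibition was measured relative to vehicle-treated controls.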

Assay [3] is described as follows: NCI Yeast Anticancer Drug Screen. Data for the sgs1 mgt1 strain (AID 161).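 Note: 0% = growth of cultures given vehicle only.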 Particulars: S. cerevisiae sgs1 mgt1 strain, stronger effect = higher value. Summed up:
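This yeast growth screen uses a strain with defined DNA-repair lesions; compound-treated growth is compared with vehicle-treated growth.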

The nature of assay [4]: NCI Yeast Anticancer Drug Screen. Data for the cln2 rad14 strain (AID 165).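 Note: 0% = growth equal to vehicle treated cultures.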 As to conditions: S. cerevisiae cln2 rad14 strain, stronger effect = higher value. Summed up: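 Yeast carrying cln2 and rad14 alterations (cell cycle control and DNA damage repair) were exposed to compounds. Growth inhibition was measured against vehicle-treated controls.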
The nature of assay [5]: NCI Yeast Anticancer Drug Screen. Data for the bub3 strain (AID 167). As to conditions: S. cerevisiae bub3 mutant strain, stronger effect = higher value. Summed up: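 Part of a panel of yeast mutants defective in DNA damage repair or cell cycle regulation. Each strain is grown with compound, and inhibition is calculated relative to solvent-treated cultures.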
Assay [6] can be described thus: NCI Yeast Anticancer Drug Screen. Data for the mlh1 rad18 strain (AID 175). As to conditions: S. cerevisiae mlh1 rad18 strain growth inhibition, stronger effect = higher value. Summed up: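 Growth inhibition of the yeast strain was measured after compound exposure and expressed relative to vehicle-treated controls. The strain carries defined defects in DNA damage repair.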

Setting [7] is: at 5.0 µM (retest, dose inferred, filed as 0.5).
Where [8] appears, read: at 50.0 µM (retest, dose inferred, filed as 5.0).

Each structure is given as a SMILES string. About 79,000 compounds went through this panel and 15% of them were active in at least one assay; those are over-represented in the sample as a whole. A number with no mark means an inactive call. The source made the active and inactive calls. Cut-off read from the data, not from the text of the source: active = growth inhibition above about 70%; inactive = the rest.

In the case of `Cc1cc(NCc2ccccc2)c2ccccc2[n+]1CCCCCCCCCC[n+]1c(C)cc(NCc2ccccc2)c2ccccc21`, the growth inhibition in assay [1] (setting [7]) was 99% (active); in assay [1] (setting [8]), 99% (active); in assay [1] (at 50.0 µM), 90.8% (active); in assay [2] (setting [7]), 100% (active); in assay [2] (setting [8]), 99% (active); in assay [2] (at 50.0 µM) it was 92.2% (active). Moreover, the growth inhibition in assay [3] (setting [7]) is 99% (active); in assay [3] (setting [8]), 99% (active); in assay [3] (at 50.0 µM), 92% (active); in assay [4] (setting [7]), 98% (active); in assay [4] (setting [8]), 99% (active); in assay [4] (at 50.0 µM) it was 91.1% (active). Also, the growth inhibition in assay [5] (setting [7]) is 99% (active); in assay [5] (setting [8]), 99% (active); in assay [5] (at 50.0 µM), 89.1% (active); in assay [6] (setting [7]), 97% (active); in assay [6] (setting [8]) it was 98% (active); in assay [6] (at 50.0 µM), 86.2% (active).

Consider `COC(=O)CCCCCCCCC[CH2][Hg][Cl]`, for which the growth inhibition in assay [1] (setting [7]) is 99% (active); in assay [1] (setting [8]) it was 99% (active); in assay [1] (at 50.0 µM), 95% (active); in assay [2] (setting [7]) it was 100% (active); in assay [2] (setting [8]), 99% (active); in assay [2] (at 50.0 µM), 97.5% (active). For the same compound, the growth inhibition in assay [3] (setting [7]) is 99% (active); in assay [3] (setting [8]), 99% (active); in assay [3] (at 50.0 µM) it was 98% (active); in assay [4] (setting [7]), 99% (active); in assay [4] (setting [8]), 98% (active); in assay [4] (at 50.0 µM), 97.3% (active). For the same compound, the growth inhibition was 99% (active) in assay [5] (setting [7]); 99% (active) in assay [5] (setting [8]); 98.4% (active) in assay [5] (at 50.0 µM); 100% (active) in assay [6] (setting [7]); 99% (active) in assay [6] (setting [8]); 98.4% (active) in assay [6] (at 50.0 µM).

As for `Oc1ccc([Te]CCNCC[Te]c2ccc(O)cc2)cc1`, the growth inhibition in assay [1] (setting [7]) is 58%; in assay [1] (setting [8]), 58%; in assay [1] (at 50.0 µM), 40.8%; in assay [2] (setting [7]), 37%; in assay [2] (setting [8]), 37%; in assay [2] (at 50.0 µM) it was 0.3%. Further, the growth inhibition in assay [3] (setting [7]) is 40%; in assay [3] (setting [8]), 40%; in assay [3] (at 50.0 µM) it was 16.1%; in assay [4] (setting [7]), 13%; in assay [4] (setting [8]) it was 13%; in assay [4] (at 50.0 µM), 48.3%. Moreover, the growth inhibition in assay [5] (setting [7]) is 29%; in assay [5] (setting [8]), 29%; in assay [5] (at 50.0 µM) it was 30.9%; in assay [6] (setting [7]), 36%; in assay [6] (setting [8]), 36%; in assay [6] (at 50.0 µM), 71.5% (active).

As for `O=C(O)c1ccc(NP(=O)(O)Oc2ccccc2)cc1` (tested in a mixture with another compound), the growth inhibition in assay [1] (setting [7]) was 0%; in assay [1] (setting [8]), 8%; in assay [1] (at 50.0 µM) it was -2.15%; in assay [2] (setting [7]), -1%; in assay [2] (setting [8]), 3%; in assay [2] (at 50.0 µM), 3.45%. The growth inhibition in assay [3] (setting [7]) was -20%; in assay [3] (setting [8]), -8%; in assay [3] (at 50.0 µM) it was 29.9%; in assay [4] (setting [7]), -4%; in assay [4] (setting [8]), -6%; in assay [4] (at 50.0 µM), -24.8%. Also, the growth inhibition is -1% in assay [5] (setting [7]); -1% in assay [5] (setting [8]); -7.8% in assay [5] (at 50.0 µM); 11% in assay [6] (setting [7]); 16% in assay [6] (setting [8]); 15.2% in assay [6] (at 50.0 µM).

As for `CN1CC(Br)(Br)C(=O)N(C)C1=O`, the growth inhibition in assay [1] (setting [7]) was 18%; in assay [1] (setting [8]) it was 99% (active); in assay [1] (at 50.0 µM) it was 89.8% (active); in assay [2] (setting [7]), 2%; in assay [2] (setting [8]), 100% (active); in assay [2] (at 50.0 µM), 93.3% (active). The growth inhibition in assay [3] (setting [7]) was -9%; in assay [3] (setting [8]), 99% (active); in assay [3] (at 50.0 µM) it was 92.8% (active); in assay [4] (setting [7]), -4%; in assay [4] (setting [8]) it was 99% (active); in assay [4] (at 50.0 µM) it was 93.4% (active). Moreover, the growth inhibition in assay [5] (setting [7]) is -18%; in assay [5] (setting [8]) it was 100% (active); in assay [5] (at 50.0 µM), 92.9% (active); in assay [6] (setting [7]), 2%; in assay [6] (setting [8]), 100% (active); in assay [6] (at 50.0 µM) it was 88% (active).

Turning to `Nc1nc(N)c(-c2ccc(Cl)c(Cl)c2)c(CCc2ccc(CNC(=O)Nc3ccc(S(=O)(=O)F)cc3)cc2)n1`, the growth inhibition was 4% in assay [1] (setting [7]); 28% in assay [1] (setting [8]); 56.8% in assay [1] (at 50.0 µM); 0% in assay [2] (setting [7]); 19% in assay [2] (setting [8]); 34% in assay [2] (at 50.0 µM). For the same compound, the growth inhibition is -4% in assay [3] (setting [7]); 35% in assay [3] (setting [8]); 79.8% (active) in assay [3] (at 50.0 µM); 1% in assay [4] (setting [7]); 40% in assay [4] (setting [8]); 25.8% in assay [4] (at 50.0 µM). The growth inhibition in assay [5] (setting [7]) is -1%; in assay [5] (setting [8]), 25%; in assay [5] (at 50.0 µM), 25%; in assay [6] (setting [7]) it was 4%; in assay [6] (setting [8]), 82% (active); in assay [6] (at 50.0 µM) it was 84.7% (active).

As for `C=Cc1cc(OC)c2c(c1)c(=O)oc1c2cc(OC)c2c(O)ccc(C3OC(C)C(O)C(C)(O)C3O)c21` (configuration not stated), the growth inhibition in assay [1] (setting [7]) was 96% (active); in assay [1] (setting [8]) it was 97% (active); in assay [1] (at 50.0 µM) it was 90.8% (active); in assay [2] (setting [7]), 97% (active); in assay [2] (setting [8]), 97% (active); in assay [2] (at 50.0 µM), 91.8% (active). Besides, the growth inhibition was 97% (active) in assay [3] (setting [7]); 98% (active) in assay [3] (setting [8]); 90.3% (active) in assay [3] (at 50.0 µM); 97% (active) in assay [4] (setting [7]); 97% (active) in assay [4] (setting [8]); 90.1% (active) in assay [4] (at 50.0 µM). Also, the growth inhibition was 97% (active) in assay [5] (setting [7]); 98% (active) in assay [5] (setting [8]); 89.4% (active) in assay [5] (at 50.0 µM); 96% (active) in assay [6] (setting [7]); 96% (active) in assay [6] (setting [8]); 89.9% (active) in assay [6] (at 50.0 µM).

For `CC[C@@]1(O)C[C@H](OC2CC(N)C(O)C(C)O2)c2c(O)c3c(c(O)c2[C@H]1C(=O)OC)C(=O)c1cccc(O)c1C3=O` (some centres not stated), the growth inhibition in assay [1] (setting [7]) was 63%; in assay [1] (setting [8]), 99% (active); in assay [1] (at 50.0 µM), 78.1% (active); in assay [2] (setting [7]) it was 27%; in assay [2] (setting [8]), 99% (active); in assay [2] (at 50.0 µM), 87.5% (active). Besides, the growth inhibition in assay [3] (setting [7]) is 48%; in assay [3] (setting [8]), 99% (active); in assay [3] (at 50.0 µM), 80.2% (active); in assay [4] (setting [7]), 39%; in assay [4] (setting [8]) it was 99% (active); in assay [4] (at 50.0 µM), 67.3%. Also, the growth inhibition in assay [5] (setting [7]) is 52%; in assay [5] (setting [8]) it was 99% (active); in assay [5] (at 50.0 µM), 76.7% (active); in assay [6] (setting [7]) it was 50%; in assay [6] (setting [8]), 98% (active); in assay [6] (at 50.0 µM) it was 80.2% (active).

For the compound `[CH3][Sn]([Br])([Br])[CH2]CCCBr`, the growth inhibition in assay [1] (setting [7]) is 22%; in assay [1] (setting [8]) it was 95% (active); in assay [1] (at 50.0 µM), 89.7% (active); in assay [2] (setting [7]), 10%; in assay [2] (setting [8]) it was 94% (active); in assay [2] (at 50.0 µM), 93.4% (active). Further, the growth inhibition is 23% in assay [3] (setting [7]); 97% (active) in assay [3] (setting [8]); 73.2% (active) in assay [3] (at 50.0 µM); 7% in assay [4] (setting [7]); 93% (active) in assay [4] (setting [8]); 86.1% (active) in assay [4] (at 50.0 µM). For the same compound, the growth inhibition in assay [5] (setting [7]) was 13%; in assay [5] (setting [8]), 93% (active); in assay [5] (at 50.0 µM), 90.7% (active); in assay [6] (setting [7]), 27%; in assay [6] (setting [8]), 86% (active); in assay [6] (at 50.0 µM), 85.1% (active).

The values above are taken from PubChem BioAssay (NCI).
